Test results taken from PubChem BioAssay (NCATS).
Inconclusive results are not listed. A call without a number means that no potency is given here. Unmarked numbers belong to inactive results. The source made the active and inactive calls. Calls follow the shape of the dose curve; as a rule, active = well fitted inhibition curve with a large enough effect; inconclusive = small, poorly fitted or top-dose-only effect; inactive = no such curve, though single readings can be large or run the other way.

Legend:
[1] = system: Zika virus NS2B-NS3 protease (unlinked complex); assay: Primary screen GU Rhodamine qHTS for Zika virus inhibitors: Unlinked NS2B-NS3 protease assay (AID 1347159); also: nearly all actives have a fitted effect of over 60% in size; also: potency is read from the fitted curve at half-maximal effect
In short: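 Noncovalent NS2B hydrophilic domain/NS3 protease complex (25 nM final) in 10 mM Tris-HCl pH 8.0, 0.01% Tween 20, preincubated 15 min with compounds (up to 114 microM), then 1.5 microM Rhodamine110 substrate. Fluorescence change over 15 min fitted to 4-parameter Hill.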

[2] = system: Zika virus NS2B-NS3 protease (linked construct); assay: Primary screen NINDS Rhodamine qHTS for Zika virus inhibitors (AID 1347160); also: nearly all actives have a fitted effect of over 55% in size
In short: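 Purified NS2B-NS3 protease with the NS2B hydrophilic domain joined by a flexible linker (25 nM) in 10 mM Tris-HCl pH 8.0, 0.01% Tween 20, preincubated 15 min at RT with compound; Rhodamine110 peptide substrate 1.5 µM; fluorescence change over 15 min; 4-parameter Hill fit.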

**Q.** With `COC(=O)C1=CO[C@@H](O[C@@H]2O[C@H](CO[C@@H]3O[C@H](CO)[C@@H](O)[C@H](O)[C@H]3O)[C@@H](O)[C@H](O)[C@H]2O)[C@@H]2C(CO)=CC[C@H]12` as the molecule, how does the Potency [1] read?
**A.** The Potency was “inactive”.

**Q.** And the Potency [2]?
**A.** The Potency was “inactive”.

**Q.** `CC1=CC(=O)[C@]2(O[C@@H]3O[C@@H](C)[C@H](O)[C@@H](O)[C@H]3O)C=CO[C@@H](O[C@@H]3O[C@H](CO)[C@@H](O)[C@H](O)[C@H]3O)[C@H]12` was tested. Which Potency [1] did it give?
**A.** The Potency was “inactive”.

**Q.** What about the Potency [2] of the same molecule?
**A.** The Potency was “inactive”.

**Q.** With `CC1OC(O[C@@H]2[C@H](O)[C@@H](OC3OC(CO)C(O)C(O)C3O)[C@H](OC(=O)[C@]34CCC(C)(C)C[C@H]3C3=CCC5[C@@]6(C)CC[C@H](O[C@@H]7O[C@H](C(=O)O)[C@@H](O)[C@H](O[C@@H]8OC[C@@H](O)[C@H](O)[C@H]8O)[C@H]7O[C@@H]7O[C@H](CO)[C@H](O)[C@H](O)[C@H]7O)[C@@](C)(C=O)C6CC[C@@]5(C)[C@]3(C)C[C@H]4O)O[C@@H]2C)C(O)C(O)C1OC1OCC(O)C(O)C1O` (stereo partly specified) as the molecule, how does the activity change, negative = inhibition [1] read?
**A.** Its activity change, negative = inhibition is 87.6% [at 19.1 µM].

**Q.** And the Potency [2]?
**A.** Its Potency is “inactive”.

**Q.** How did the Potency [1] turn out when `CC1=CCC[C@@H]2[C@@](C)(CCc3ccoc3)[C@H](C(=O)O)CC[C@@]12C` was run?
**A.** The Potency was 31.6 µM (active).

**Q.** And the Potency [2]?
**A.** The Potency was “inactive”.

**Q.** How did the Potency [1] turn out when `CSCC1OC(n2cnc3c(N)ncnc32)C(O)C1O` (stereo unspecified) was run?
**A.** The Potency was “inactive”.

**Q.** What about the Potency [2] of the same molecule?
**A.** Its Potency is “inactive”.

**Q.** With `CC(=O)c1[nH]cc(CCC(=O)O)c1CC(=O)O` as the molecule, how does the Potency [1] read?
**A.** Its Potency is “inactive”.

**Q.** What about the Potency [2] of the same molecule?
**A.** Its Potency is “inactive”.

**Q.** Which results are given for `CC1(C)C[C@H](O)C[C@@]2(C)[C@H]1[C@H](O)C=C1COC(=O)[C@@]12O`?
**A.** Potency [1]: inactive; Potency [2]: inactive

**Q.** How did the Potency [1] turn out when `CC(=O)[C@@H]1C[C@H](C(C)(C)O[C@@H]2O[C@H](CO)[C@@H](O)[C@H](O)[C@H]2O)CC[C@@]2(CO)OC(=O)C[C@@H]12` was run?
**A.** The Potency was “inactive”.

**Q.** And the Potency [2]?
**A.** Its Potency is “inactive”.
